Data reported in PubChem BioAssay (NCATS).
Records with an inconclusive call do not appear. A number with no mark means an inactive call. The source made the active and inactive calls. The call rests on the fitted dose curve; in most records, active means well fitted activation curve with a large enough effect; inconclusive means small, poorly fitted or top-dose-only effect; inactive means no such curve, though single readings can be large or run the other way.

target: Rap guanine nucleotide exchange factor 4 (Homo sapiens) (UniProt Q8WZA2); assay: Confirmatory qHTS for agonist of cAMP-regulated guanine nucleotide exchange factor 4 (EPAC2) (AID 1645884); details: EPAC2 GEF activity, Rap1B-BODIPY-GDP fluorescence; series mostly up to 154 µM; activation: at the top concentration;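 further: nucleotide exchange releases bodipy-GDP from Rap1 and this lowers its fluorescence; nearly all actives have a fitted effect of over 65% in size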
Sequence (Q8WZA2 whole entry, looked up): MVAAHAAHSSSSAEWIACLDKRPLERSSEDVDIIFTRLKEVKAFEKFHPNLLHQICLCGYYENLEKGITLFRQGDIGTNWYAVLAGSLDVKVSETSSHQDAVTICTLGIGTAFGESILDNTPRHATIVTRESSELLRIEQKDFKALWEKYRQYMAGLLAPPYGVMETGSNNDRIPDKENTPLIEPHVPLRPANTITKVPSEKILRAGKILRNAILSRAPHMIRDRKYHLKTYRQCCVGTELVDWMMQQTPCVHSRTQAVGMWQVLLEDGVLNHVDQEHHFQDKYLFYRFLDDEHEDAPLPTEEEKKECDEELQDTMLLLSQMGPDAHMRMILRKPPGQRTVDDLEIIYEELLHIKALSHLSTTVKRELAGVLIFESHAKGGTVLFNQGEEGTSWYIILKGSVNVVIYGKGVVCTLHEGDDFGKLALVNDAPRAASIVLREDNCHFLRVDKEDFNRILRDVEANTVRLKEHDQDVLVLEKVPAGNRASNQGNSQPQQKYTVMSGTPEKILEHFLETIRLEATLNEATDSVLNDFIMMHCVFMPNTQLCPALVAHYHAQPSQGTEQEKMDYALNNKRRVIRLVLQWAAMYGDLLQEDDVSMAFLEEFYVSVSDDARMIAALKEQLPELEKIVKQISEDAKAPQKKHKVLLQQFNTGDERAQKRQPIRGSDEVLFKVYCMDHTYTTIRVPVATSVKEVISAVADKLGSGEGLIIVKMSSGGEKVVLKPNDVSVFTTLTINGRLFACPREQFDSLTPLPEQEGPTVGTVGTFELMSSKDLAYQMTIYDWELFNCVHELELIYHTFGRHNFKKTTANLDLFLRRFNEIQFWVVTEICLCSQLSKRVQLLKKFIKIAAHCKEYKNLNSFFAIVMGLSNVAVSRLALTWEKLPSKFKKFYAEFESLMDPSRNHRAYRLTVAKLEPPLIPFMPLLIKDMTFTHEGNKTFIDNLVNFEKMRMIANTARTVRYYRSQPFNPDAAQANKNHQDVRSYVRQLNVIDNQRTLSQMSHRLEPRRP
On the % scale 0 is the no-effect control and ±100 the full control effect; potency means the concentration at half of the fitted maximal effect.

SMILES	activation	Potency
Nc1ccc(Oc2ncccn2)cc1	13%	–
COc1ccc2c(c1)C(CC(C)=O)N(c1ccc(-c3cccnc3)cc1)C(c1ccsc1)=C2 (stereo not given)	8.09%	–
Cc1cc(C)nc(SCC(=O)c2ccc(F)c(C)c2)n1	2.5%	–
Cc1cc2oc(=O)c(CC(=O)O)c(C)c2c2occ(C(C)(C)C)c12	8.68%	–
CCCCOc1ccc(NS(=O)(=O)c2ccc(-n3cnnn3)cc2)cc1	-1.21%	–
Cc1ccc(S(=O)(=O)Nc2ccccc2C(=O)Nc2nc(-c3ccc(F)cc3)cs2)cc1	-2.87%	–
Cn1c(N)c(C(=O)COC(=O)C2(c3ccc(Cl)cc3)CCCC2)c(=O)n(C)c1=O	-4.66%	–
CCSc1nc(-c2ccccc2)nc2c1CCCC2	0.324%	–
CC(=O)OCCNc1cc(N2CCN(C)CC2)c2noc3c2c1C(=O)c1ccccc1-3	-14.9%	–
CC#C[C@@H](CC)c1ccc2ccn(C)c2c1	5.93% [at 17.1 µM, percent relative to cAMP agonist control]	–
CCSc1oc(-c2cccs2)nc1S(=O)(=O)c1ccccc1	2.35%	–
O=C(Cc1ccccc1)Nn1c(O)c(/C=C2\C=Nc3ccccc32)sc1=S	–	100 µM (active)
O=c1[nH]nc(CNc2ccc(O)cc2)c2ccccc12	9.82%	–
O=C(Cc1ccc(F)cc1)Nc1ccccc1Sc1ccccc1	8.34%	–
CN(Cc1ccnc2ccccc12)C(=O)C1CCC(=O)N(Cc2ccccc2F)C1 (stereo not given)	4.52%	–
CCOC(=O)CC1C(=O)NCCN1C(=O)c1cccc(C(F)(F)F)c1 (stereo not given)	9.6%	–
COc1cc(CN2C(=O)C(C)ON=C2c2cccs2)cc(OC)c1 (stereo not given)	18.4%	–
CC(=O)c1ccc(NC(=O)c2ccc3c(c2)C(=O)N(c2ccccn2)C3=O)cc1	0%	–
CCc1nc2ccccc2c(C(=O)NCc2ccccc2)c1C	-2.41%	–
COc1ccc(Br)cc1CNc1ccc(O)cc1	-6.04%	–

SMILES	activation	Potency
CCC(=O)N1CCc2cc(OC)c(OC)cc2C1COc1ccc(F)cc1 (stereo not given)	5.75% [at 17.1 µM, percent relative to cAMP agonist control]	–
O=C1C(O)=CC(=C(c2ccccc2)c2ccccc2)c2ccccc21	0%	–
CN(C)CCNC(=O)c1ccc(-c2cn3c(-c4ccc(Oc5ccccc5)cc4)cnc3cn2)cc1	0%	–
Cc1ccc(-c2nnc(Nc3ccc4c(c3)OCO4)c3ccccc23)cc1S(N)(=O)=O	9.19%	–
Cc1ccc2oc(=O)c(/C=C(\O)c3ccco3)nc2c1	–	100 µM (active)
CC(C)NC(=O)c1sc(=S)n2c1[nH]c(=O)c1ccc(C(=O)NCCc3ccc(Cl)cc3)cc12	4.17% [at 17.1 µM, percent relative to cAMP agonist control]	–
Cc1nc2cc(-c3ccsc3-n3c(C)ccc3C)[nH]n2c(=O)c1Cl	2.42%	–
CCC(=O)NC(c1cccs1)c1cc([N+](=O)[O-])c2cccnc2c1O (stereo not given)	18.4%	–
Cc1cc(C)c2nc(N3C(=O)C(O)=C(C(=O)c4ccco4)C3c3ccc(O)cc3)sc2c1 (stereo not given)	-26.9%	–
COc1ccc2cc(/C=C3\SC(=S)NC3=O)c(N3CCOCC3)nc2c1	0.207% [at 17.1 µM, percent relative to cAMP agonist control]	–
Cc1cc(Nc2ccccc2)c2c([N+](=O)[O-])ccc(C)c2n1	22.1%	–
COc1ccccc1CN(C)CC(=O)Nc1ccccc1-c1ccccc1	9.64%	–
O=S(=O)(O)c1ccc2c(c1)C(C(Cl)(Cl)Cl)OC(C(Cl)(Cl)Cl)O2 (stereo not given)	2.99% [at 17.1 µM, percent relative to cAMP agonist control]	–
CCCc1nc2c3ccccc3ccn2c1CC(C)(C)C	10.1%	–
CCCCN(C(=O)c1ccc2c(c1)OCO2)c1ccccc1	0%	–
NC1=C(Cl)C(=O)c2ccc(S(N)(=O)=O)cc2C1=O	-0.348%	–
COc1ccc(OC)c(C(=O)c2ccc(Cl)cc2)c1	8.77% [at 17.1 µM, percent relative to cAMP agonist control]	–
COc1cc(/C=C2\COC/C(=C\c3ccc(O)c(OC)c3)C2=O)ccc1O	1.06%	–
Cc1cc(C)n(Cc2ccc(C(=O)N/N=C/c3ccc(-c4ccc([N+](=O)[O-])cc4)o3)o2)n1	-26.7%	–
N#Cc1c(C(F)(F)F)cc(-c2ccccc2)nc1SCc1nc(N)nc(N2CCOCC2)n1	14.1%	–
